From PubChem BioAssay
Env fusion inh: inhibitors of HIV Env-mediated cell fusion. HeLa-JRFL Env/CEM21 cell fusion, luciferase. inhibition, % at 12.3 µM. 1.1% of 360,000 active;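 active means mean replicate inhibition score of at least 50 and every replicate individually at or above 50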;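 further: 0% = plate neutral controls and 100% = maraviroc near 300 nM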
Gli-Sufu antag: blocks Gli-Sufu signaling in a luciferase reporter; Sufu-KO-LIGHT fibroblasts, Gli luciferase reporter luminescence; inhibition, % at 5 µM; 0.74% of 340,000 active; AID 588413;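 active means inhibition above about 55%, limit read from the data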;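 further: 0% = DMSO-treated cells and 100% = wells with medium but no cells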
aDG glyco act: increases alpha dystroglycan glycosylation | Pro5-aDG cells, alpha-DG glycosylation AlphaScreen (IIH6); 0% Pro5, 100% B10-LARGE cell signal | activation, % at 10 µM | 0.22% of 360,000 active | AID 624168;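 active means activation of at least 8% versus controls, or a plate z-score of at least 8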;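 further: Pro5 are CHO cells carrying HIG-tagged alpha-DG that lacks glycosylation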
GalR3 antag: blocks the human galanin receptor 3 | O60755 | HEK293 GalR3-CNG cAMP membrane potential fluorescence; galR3 body fused to GalR1 C-terminus | inhibition, % at 3 µM | 0.44% of 360,000 active | AID 651719;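 active means inhibition above the screen-wide average plus 3 SD, cut at about 13% in these data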;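 further: forskolin and galanin both at EC90 stimulate the cells; cAMP rise reported by CNG channel membrane potential dye signal; 0% = forskolin plus galanin with DMSO and 100% = forskolin alone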
COUP-TFII inh: NR2F2 (human) inhibition, primary screen; HEK293T NGFI-A luciferase reporter, luminescence; 0.7% of 370,000 active; inhibition, % at 8.6 µM; P24468;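 active means inhibition above a per-plate cutoff, mean inhibition of test wells between control levels plus 3 SD, cut at about 38% in these data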;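 further: cells cotransfected with COUP-TFII expression vector driving the NGFI-A reporter; 0% = median of COUP-TF2 test wells and 100% = reporter-only cells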
Target sequence (P24468 whole entry, looked up): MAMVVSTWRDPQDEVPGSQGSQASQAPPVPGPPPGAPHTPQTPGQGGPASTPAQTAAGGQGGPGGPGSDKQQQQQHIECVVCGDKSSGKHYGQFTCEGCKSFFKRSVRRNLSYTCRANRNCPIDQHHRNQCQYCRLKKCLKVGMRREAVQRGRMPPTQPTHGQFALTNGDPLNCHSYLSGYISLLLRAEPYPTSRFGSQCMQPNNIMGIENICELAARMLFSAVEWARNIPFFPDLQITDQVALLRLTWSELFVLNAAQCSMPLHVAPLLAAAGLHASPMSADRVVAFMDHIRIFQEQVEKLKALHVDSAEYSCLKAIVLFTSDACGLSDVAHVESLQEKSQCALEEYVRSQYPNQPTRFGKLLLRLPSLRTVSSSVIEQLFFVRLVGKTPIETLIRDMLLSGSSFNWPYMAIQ
GalR3 conf: GalR3 (human) antagonism, confirmation. HEK293 GalR3 CNG cAMP biosensor, membrane potential fluorescence; galR3 fused to GalR1 carboxy tail; challenged with forskolin and galanin at EC90. inhibition, % at 3 µM. 59% of 1,600 active. AID 652245. shares compounds with GalR3 antag;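 active means inhibition above the primary screen's cutoff, the mean inhibition of all screened compounds plus 3 SD, cut at about 13% in these data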;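 further: 0% = forskolin plus galanin and 100% = forskolin alone with DMSO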
CNG parental: acts as nonspecific agonist in parental HEK-CNG cells; shares compounds with GalR3 antag; HEK293-CNG parental cells, cAMP membrane potential fluorescence; normalised: DMSO wells 0%, forskolin wells 100%; activation, % at 3 µM; 10% of 1,600 active; AID 652268; in the data active means activation above about 1.3%
* marks the source's active call; other numbers are inactive results; x = no result given; [ ] = another dose, or the depositor's remark. Only some compounds are listed: those with a hit (about 2.1% of all), similar ones and a draw of the others.

SMILES | Env fusion inh | Gli-Sufu antag | aDG glyco act | GalR3 antag | COUP-TFII inh | GalR3 conf | CNG parental
CCOC(=O)C1CCN(C(=O)Cc2cccc3ccccc23)CC1 | x | 3 | 0 | 16* | -8 | 0 | 0
O=C(NCC[C@H]1CC[C@H](NC(=O)C2CCOCC2)[C@@H](CO)O1)Nc1ccc(Cl)cc1 | -2[16.7 µM] | x | x | x | x | x | x
CC(C)NC(=O)N(C)C[C@H]1Oc2ccc(NC(=O)C3CCCCC3)cc2CC(=O)N([C@H](C)CO)C[C@@H]1C | 19[16.7 µM] | x | x | x | x | x | x
C/C(O)=c1/c(=O)nc2cccc3c2=c1c1ccccc1c3=O | 67* | 4 | 0 | 19* | -19 | 14* | 0
CC(=O)c1c(C)[nH]c(C(=O)OCc2ccc([N+](=O)[O-])cc2)c1C | 2 | -12 | 1 | -9 | -12 | x | x
CN(c1ccc(OCC(=O)OCC(=O)Nc2ccc(F)cc2)cc1)S(=O)(=O)c1ccc(Cl)cc1 | -26 | 0 | 0 | 5 | 2 | x | x
COc1ccc(/C=C2\OC(=O)c3c(OC)cccc32)cc1OC | x | 6 | 0 | 62* | -148 | 20* | 0
COc1ccc(C2=Nn3c(nnc3-c3ccccc3C(F)(F)F)SC2)cc1OC1CCOC1 (configuration not stated) | -21 | 12 | 0 | 15* | -15 | 17* | 0
COc1cccc(CNc2nc3cc(-c4cccc(Cl)c4)sc3c(=O)n2C)c1OC | 14 | x | 1 | -3 | 8 | x | x
C[C@@H]1CCCCO[C@H](CN(C)S(=O)(=O)c2ccc(Cl)cc2)[C@H](C)CN([C@H](C)CO)C(=O)c2cc(N(C)C)ccc2O1 | 23[16.7 µM] | x | x | x | x | x | x
O=C(C[C@@H]1C[C@@H]2c3cc(NS(=O)(=O)c4ccc(F)cc4)ccc3O[C@@H]2[C@H](CO)O1)NC1CCCC1 | -23[16.7 µM] | x | x | x | x | x | x
COc1cc(CCCN2C(=O)C(=O)NC[C@@H]2Cc2ccc(O)cc2)cc(OC)c1OC | -3 | -4 | 0 | 16* | 1 | 3 | 1
C[C@@H]1CN([C@H](C)CO)S(=O)(=O)c2ccc(C3=CCCC3)cc2O[C@@H]1CN(C)S(C)(=O)=O | 9[16.7 µM] | x | x | x | x | x | x
COc1ccc(CC(=O)N2CCN(c3ccc(C4=NNC(=O)CC4C)cc3)CC2)cc1 (configuration not stated) | x | 4 | 0 | 76* | 0 | 87* | 0
COc1cc(/C=C/c2ccc3cccc([N+](=O)[O-])c3n2)ccc1OCC(=O)O | -37 | 0 | 0 | 67* | 13 | 66* | 0
C[C@H]1CCCCO[C@H](CN(C)S(=O)(=O)c2cn(C)cn2)[C@@H](C)CN([C@@H](C)CO)C(=O)c2cc(NS(=O)(=O)c3cn(C)cn3)ccc2O1 | -3[16.7 µM] | x | x | x | x | x | x
COc1ccc(CCNC(=O)CSc2ccc(-c3ccco3)nn2)cc1 | 11 | 1 | 0 | 13* | 4 | 6 | 0
O=C(COn1nnc2ccc(C(F)(F)F)cc21)Nc1c(Cl)cccc1Cl | -75 | -6 | 0 | 15* | 21 | 6 | 0
FC(F)(F)c1nc(-c2cccnc2)ncc1-c1nnnn1-c1ccccc1 | 0 | -6 | 1 | 4 | 23 | x | x
CCOC(=O)COc1cccc2c(=O)n(CC(=O)NCc3ccc(F)cc3)ccc12 | -17 | 49 | 0 | 15* | -72 | 22* | 1
Cc1cc(Br)cn2c(Cc3ccccc3C(F)(F)F)c(-c3ccco3)nc12 | 13 | x | x | 18* | 12 | 45* | 1
CCNC(=O)C[C@@H]1C=C[C@@H](NC(=O)C2CCOCC2)[C@H](CO)O1 | 3[16.7 µM] | x | x | x | x | x | x
N#CC(C#N)=C(Nc1ccc(F)cc1)SCc1cccc(F)c1 | 61* | 32 | 1 | 91* | 36 | 35* | 0
COCCn1c(=O)[nH]c(=O)c2c1nc(-c1cc(Br)c3c(c1)OCO3)n2Cc1ccccc1 | -11 | 6 | 0 | 15* | -11 | 16* | 0
Cc1noc(C)c1S(=O)(=O)N(C)C[C@@H]1OCCCC[C@@H](C)Oc2ccc(NC(=O)NC(C)C)cc2C(=O)N([C@@H](C)CO)C[C@H]1C | -39[16.7 µM] | x | x | x | x | x | x
CC(C)c1c(O)c2c(n(-c3ccccc3)c1=O)CCCC2 | -4 | 1 | 0 | x | 9 | 3 | 1.9*
